Source: PubChem BioAssay AID1159580 (chemical genetic matrix, 2015)
In all, about 5,500 compounds went through this assay and about 2,000 (36%) were called active. About 18% were inconclusive and are not listed. No stated cut-off is given here; in the data, active means normalized growth mostly below about 0.91 (no sharp cut-off); inconclusive means no clear call, values can overlap the other calls; inactive means mostly above about 0.92. This is one part of the list.

Test: chemical genetic growth profiling, strain panel (AID 1159580);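 further: tested at 20 µM; growth read once vehicle control cultures reached saturation at 30 °C; 1 = growth at the plate median or of vehicle wells; lower values mean less growth of the strain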
Details: growth OD

Measured: normalized growth

COc1ccc2c(c1)CCC1C2CC[C@@]2(C)C1CC[C@@H]2O (some centres not stated)
inactive: S. cerevisiae deletion strains, locus YKL068W, hits give low values 0.944 | S. cerevisiae deletion strains, locus YKR026C, strain gcn3, hits give low values 0.969 | S. cerevisiae deletion strains, locus YKR091W, strain srl3, hits give low values 0.968 | S. cerevisiae deletion strains, locus YLL041C, strain sdh2, hits give low values 0.973 | S. cerevisiae deletion strains, locus YLR102C, strain apc9, hits give low values 0.951 | S. cerevisiae deletion strains, locus YLR370C, strain arc18, hits give low values 0.959 | S. cerevisiae deletion strains, locus YLR371W, strain rom2, hits give low values 0.925 | S. cerevisiae deletion strains, locus YLR384C, strain iki3, hits give low values 1.02 | S. cerevisiae deletion strains, locus YML016C, strain PPZ1, hits give low values 0.977 | S. cerevisiae deletion strains, locus YML124C, strain tub3, hits give low values 0.934 | S. cerevisiae deletion strains, locus YMR125W, strain sto1, hits give low values 0.938 | S. cerevisiae deletion strains, locus YMR129W, hits give low values 0.961 | S. cerevisiae deletion strains, locus YMR231W, strain pep5, hits give low values 0.963 | S. cerevisiae deletion strains, locus YNL183C, strain NPR1, hits give low values 0.838 | S. cerevisiae deletion strains, locus YNL209W, strain ssb2, hits give low values 0.934 | S. cerevisiae deletion strains, locus YNL248C, strain rpa49, hits give low values 0.915 | S. cerevisiae deletion strains, locus YNL322C, strain KRE1 (second series), hits give low values 0.907 | S. cerevisiae deletion strains, locus YNR049C, strain mso1, hits give low values 0.984 | S. cerevisiae deletion strains, locus YOL012C, strain htz1 1.54 | S. cerevisiae deletion strains, locus YOR001W, strain rrp6, hits give low values 0.893 | S. cerevisiae deletion strains, locus YOR061W, strain CKA2, hits give low values 0.965 | S. cerevisiae deletion strains, locus YOR069W, strain VPS5, hits give low values 0.968 | S. cerevisiae deletion strains, locus YOR080W, strain dia2, hits give low values 0.98 | S. cerevisiae deletion strains, locus YOR231W, strain MKK1, hits give low values 0.883 | S. cerevisiae deletion strains, locus YOR270C, strain vph1, hits give low values 1.01 | S. cerevisiae deletion strains, locus YPL256C, strain CLN2, hits give low values 0.878 | S. cerevisiae deletion strains, locus YPR141C, strain kar3, hits give low values 0.967
active: S. cerevisiae deletion strains, locus YJR075W, strain HOC1, hits give low values 0.705 | S. cerevisiae deletion strains, locus YKL009W, strain mrt4, hits give low values 0.685 | S. cerevisiae deletion strains, locus YKL085W, strain MDH1 (second series), hits give low values 0.853 | S. cerevisiae deletion strains, locus YKL085W, strain MDH1, hits give low values 0.853 | S. cerevisiae deletion strains, locus YKL160W, strain elf1, hits give low values 0.829 | S. cerevisiae deletion strains, locus YKL190W, strain CNB1, hits give low values 0.843 | S. cerevisiae deletion strains, locus YKR001C, strain vps1, hits give low values 0.359 | S. cerevisiae deletion strains, locus YLL001W, strain dnm1, hits give low values 0.838 | S. cerevisiae deletion strains, locus YLL026W, hits give low values 0.902 | S. cerevisiae deletion strains, locus YLR027C, strain aat2, hits give low values 0.816 | S. cerevisiae deletion strains, locus YLR039C, strain RIC1, hits give low values 0.351 | S. cerevisiae deletion strains, locus YLR058C, strain SHM2, hits give low values 0.879 | S. cerevisiae deletion strains, locus YLR113W, strain HOG1, hits give low values 0.816 | S. cerevisiae deletion strains, locus YLR221C, strain rsa3, hits give low values 0.808 | S. cerevisiae deletion strains, locus YLR258W, strain gsy2, hits give low values 0.892 | S. cerevisiae deletion strains, locus YLR262C, strain YPT6 (second series), hits give low values 0.505 | S. cerevisiae deletion strains, locus YLR262C, strain YPT6, hits give low values 0.293 | S. cerevisiae deletion strains, locus YLR268W, strain sec22, hits give low values 0.818 | S. cerevisiae deletion strains, locus YLR320W, strain mms22, hits give low values 0.722 | S. cerevisiae deletion strains, locus YLR330W, strain CHS5, hits give low values 0.748 | S. cerevisiae deletion strains, locus YLR342W, strain FKS1 (second series), hits give low values 0.398 | S. cerevisiae deletion strains, locus YLR342W, strain FKS1, hits give low values 0.781 | S. cerevisiae deletion strains, locus YLR357W, strain rsc2, hits give low values 0.852 | S. cerevisiae deletion strains, locus YLR418C, strain cdc73, hits give low values 0.381 | S. cerevisiae deletion strains, locus YML032C, strain rad52, hits give low values 0.696 | S. cerevisiae deletion strains, locus YML120C, strain ndi1, hits give low values 0.896 | S. cerevisiae deletion strains, locus YMR058W, strain fet3, hits give low values 0.872 | S. cerevisiae deletion strains, locus YMR078C, strain ctf18, hits give low values 0.867 | S. cerevisiae deletion strains, locus YMR205C, strain PFK2, hits give low values 0.697 | S. cerevisiae deletion strains, locus YMR223W, strain ubp8, hits give low values 0.728 | S. cerevisiae deletion strains, locus YMR263W, strain SAP30, hits give low values 0.785 | S. cerevisiae deletion strains, locus YMR307W, strain GAS1, hits give low values 0.237 | S. cerevisiae deletion strains, locus YNL067W, strain RPL9B, hits give low values 0.791 | S. cerevisiae deletion strains, locus YNL071W, strain lat1, hits give low values 0.468 | S. cerevisiae deletion strains, locus YNL128W, strain TEP1, hits give low values 0.78 | S. cerevisiae deletion strains, locus YNL153C, strain GIM3, hits give low values 0.838 | S. cerevisiae deletion strains, locus YNL233W, strain BNI4, hits give low values 0.584 | S. cerevisiae deletion strains, locus YNL250W, strain rad50, hits give low values 0.85 | S. cerevisiae deletion strains, locus YNL271C, strain bni1, hits give low values 0.8 | S. cerevisiae deletion strains, locus YNL298W, strain CLA4, hits give low values 0.548 | S. cerevisiae deletion strains, locus YNL307C, strain MCK1, hits give low values 0.266 | S. cerevisiae deletion strains, locus YNL322C, strain KRE1, hits give low values 0.87 | S. cerevisiae deletion strains, locus YNR052C, strain pop2, hits give low values 0.738 | S. cerevisiae deletion strains, locus YOL006C, strain TOP1, hits give low values 0.477 | S. cerevisiae deletion strains, locus YOL147C, strain pex11, hits give low values 0.695 | S. cerevisiae deletion strains, locus YOR070C, strain gyp1, hits give low values 0.873 | S. cerevisiae deletion strains, locus YOR083W, strain WHI5, hits give low values 0.825 | S. cerevisiae deletion strains, locus YOR106W, strain vam3, hits give low values 0.738 | S. cerevisiae deletion strains, locus YOR136W, strain idh2, hits give low values 0.853 | S. cerevisiae deletion strains, locus YOR144C, strain elg1, hits give low values 0.898 | S. cerevisiae deletion strains, locus YOR184W, strain ser1, hits give low values 0.458 | S. cerevisiae deletion strains, locus YOR265W, strain rbl2, hits give low values 0.912 | S. cerevisiae deletion strains, locus YOR290C, strain snf2, hits give low values 0.761 | S. cerevisiae deletion strains, locus YOR316C, strain cot1, hits give low values 0.85 | S. cerevisiae deletion strains, locus YPL051W, strain arl3, hits give low values 0.83 | S. cerevisiae deletion strains, locus YPL055C, strain LGE1, hits give low values 0.53 | S. cerevisiae deletion strains, locus YPL078C, strain atp4, hits give low values 0.791 | S. cerevisiae deletion strains, locus YPL106C, strain sse1, hits give low values 0.837 | S. cerevisiae deletion strains, locus YPL240C, strain hsp82, hits give low values 0.892 | S. cerevisiae deletion strains, locus YPL241C, strain CIN2, hits give low values 0.893 | S. cerevisiae deletion strains, locus YPR119W, strain clb2, hits give low values 0.917 | S. cerevisiae deletion strains, locus YPR163C, strain tif3, hits give low values 0.657 | S. cerevisiae deletion strains, locus YPR167C, strain met16, hits give low values 0.85 | S. cerevisiae deletion strains, strain wtn01, hits give low values 0.731 | S. cerevisiae strains, strain wild type, hits give low values 0.785
